Sampled rows, rich in hits. Any-hit rate of the full collection: about 4.6%.
DAX1 inh-1: NR0B1 (DAX1) inhibition. P51843. HEK293 Gal4-DAX1 luciferase reporter, luminescence. inhibition, % at 6.75 µM. 340,000 compounds, 0.99% hits. AID 504766;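 active = inhibition above the mean over all tested compounds plus 3 SD, cut at about 4.2% in these data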;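 note: inhibition shows as a rise in luminescence from relieved DAX1 repression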
Target sequence (P51843 207-470 limits assumed): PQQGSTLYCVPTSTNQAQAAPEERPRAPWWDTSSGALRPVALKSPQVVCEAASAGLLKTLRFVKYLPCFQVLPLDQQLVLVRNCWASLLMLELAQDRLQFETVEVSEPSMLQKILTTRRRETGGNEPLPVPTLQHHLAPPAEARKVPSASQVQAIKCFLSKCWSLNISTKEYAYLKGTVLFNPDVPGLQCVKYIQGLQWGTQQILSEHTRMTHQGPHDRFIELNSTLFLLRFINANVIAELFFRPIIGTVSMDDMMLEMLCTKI
DAX1 inh-2: DAX1 (NR0B1) inhibition, primary screen; inhibition, % at 6.8 µM; 370,000 compounds, 1.1% hits; HEK293T StAR-luciferase reporter, SF-1/DAX-1 repression relief; AID 652010;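 active = inhibition above the mean over all tested compounds plus 3 SD, cut at about 3.6% in these data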;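 note: higher inhibition means more luminescence from relief of DAX-1 repression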
ssDAF12 agonist: S. stercoralis DAF-12 activation, primary screen; activation, % at 6.8 µM; 370,000 compounds, 1% hits; HEK293 ssDAF-12/GRIP1 lit1-tk-luc reporter, luminescence; % of 3 µM dafachronic acid response;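 active = activation above the mean over all tested compounds plus 3 SD, cut at about 0.9% in these data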
Wee1 stabilizer: human Wee1 degradation inhibition, primary screen; P30291; HeLa Luc-Wee1K328M stability, luciferase luminescence; 100% = proteasome inhibitor MG132 effect; reporter increase, % at 5 µM; 220,000 compounds, 1.2% hits; AID 1321;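 active = activation above the mean of all tested compounds plus 3 SD, set per screening run, cut at about 8.8% in these data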;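 note: cells exposed to compound for 20 h before luminescence read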
hgDAF12 agonist: activates the H. glycines DAF-12 receptor ligand-binding domain. HEK293 GAL4-hgDAF12 UAS-luciferase reporter, agonist luminescence; normalized to butyrate control. activation, % at 6.8 µM. 370,000 compounds, 1.8% hits. AID 687014;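 active = activation above a cutoff set at the mean of all screened compounds plus 3 SD, cut at about 10% in these data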
hcDAF-12 act: H. contortus DAF-12 activation, primary screen; activation, % at 6.8 µM; 370,000 compounds, 1.4% hits; HEK293 hcDAF-12 lit1-tk-luc reporter, luminescence; 0% DMSO, 100% Δ7-dafachronic acid;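 active = activation above the mean of all tested compounds plus 3 SD, cut at about 5.5% in these data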
Each line names hits and unclear results; the compound was inactive in the other large screens.

N#C/C(=C\c1ccc(-c2ccc(C(=O)O)cc2)o1)C(=O)NCC1CCCO1 (centres undefined)	none (no result: DAX1 inh-2, ssDAF12 agonist, hgDAF12 agonist, hcDAF-12 act)
Cc1ccc(NC(=O)c2cc(S(=O)(=O)N3CCOCC3)ccc2Cl)cc1S(=O)(=O)N1CCOCC1	none (no result: Wee1 stabilizer)
Cc1cc(=O)[nH]c(SCc2ccccc2)n1	none (no result: Wee1 stabilizer)
CCNC(=O)C1CCCN(C(=O)Cc2ccc3ccccc3c2)CC1 (centres undefined)	none (no result: DAX1 inh-1, Wee1 stabilizer)
C=CCc1ccc2oc(C(=O)OCC)cc(=O)c2c1O	Wee1 stabilizer 10
CN(C)S(=O)(=O)c1cc(NC(=O)CN2CCc3ccccc32)ccc1Cl	ssDAF12 agonist 1.0
COc1ccc(C2C(=O)NN=C2C)cc1 (centres undefined)	DAX1 inh-1 5.3 (no result: Wee1 stabilizer)
O=C(CSc1ccccn1)N/N=C/c1c[nH]c2ccccc12	hcDAF-12 act 5.8
Cc1cccc2nc3c(nc12)-c1ccccc1C3=O	none
CCCCOc1ccc(C(=O)N2CCC(C)CC2)cc1	none
COc1ccccc1N1CCN(S(=O)(=O)c2cc(C(F)(F)F)cc(C(F)(F)F)c2)CC1	DAX1 inh-1 7.7
O=C(NC1CCCCCC1)c1ccc(CS(=O)(=O)Cc2ccccc2F)o1	none (no result: Wee1 stabilizer)
COc1c(-c2ccc(O)cc2)oc2cc(O)cc(O)c2c1=O	none (no result: Wee1 stabilizer)
O=C(O)CSCCOc1ccc(OCCSCC(=O)O)cc1	Wee1 stabilizer 10
COc1cc(Cl)ccc1OCc1cc(C(=O)N(C)CCc2cnn(C)c2)no1	hgDAF12 agonist 12, hcDAF-12 act 6.1 (no result: Wee1 stabilizer)
CC(=O)c1cccc(NC(=S)NC(=O)c2cccc(C)c2)c1	hgDAF12 agonist 13
CC(=O)Nc1ccc(NC(=S)Nc2ccccc2)cc1	none
O=C(NCc1cccnc1)c1ccc2sc([C@@H]3O[C@H](CO)[C@H](O)[C@H](O)[C@H]3O)nc2c1	ssDAF12 agonist 0.9 (no result: DAX1 inh-1, Wee1 stabilizer)
CN=C1S/C(=C\c2cn(CC(=O)OC)c3ccccc23)C(=O)N1C	ssDAF12 agonist 0.9
CC(C)CC(=O)NC(=S)Nc1cccc(NC(=O)c2ccccc2)c1	DAX1 inh-1 7.3
O=C(Nc1ccccc1)Nc1ncc([N+](=O)[O-])s1	DAX1 inh-2 3.7
O=C(CCCSc1nc2ccccc2[nH]1)NC1CCCCC1	Wee1 stabilizer 9.4
COc1ccc(-c2csc(NC(=S)NC(=O)c3ccco3)n2)cc1	none
C(=C\c1ccccc1)/CNCC1CCCO1 (centres undefined)	ssDAF12 agonist 1.6
N/C(=N\OC(=O)c1cccc(Br)c1)c1ccc(Br)cc1	none
O=C(N/N=C/c1ccc(C(F)(F)F)cc1)c1ccc(O)cc1	none
COc1ccc2nc3cc(Cl)ccc3c(Nc3ccc(O)c(CN4CCN(C)CC4)c3)c2c1	DAX1 inh-1 4.3 (no result: Wee1 stabilizer)
CC(=O)Nc1cccc(NC(=O)COC(=O)CO/N=C(\C)c2ccc3c(c2)OCO3)c1	none (no result: Wee1 stabilizer)
Brc1ccc(COc2ncnc3ccccc23)cc1	none
Cc1cnc(C(=O)Nc2ccc(C(C)C)cc2)cn1	hgDAF12 agonist 12.4
O=C(/C=C/Nc1ccc(F)c(Cl)c1)c1ccccc1	hcDAF-12 act 6.3 (no result: Wee1 stabilizer)
Cc1cc(C)n(-c2ccc(C(=O)OCC(=O)Nc3cc(Cl)ccc3[N+](=O)[O-])cc2)n1	ssDAF12 agonist 1.2
Clc1ccc([C@H]2OC[C@@]3(CNC4CCCCC4)CS[C@H](c4ccc(Cl)cc4)N23)cc1	none (no result: DAX1 inh-1, Wee1 stabilizer)
CN(C(=O)[C@@H](C1CC1)[C@@H](O)c1ccc(Cl)cc1)c1ccccc1	none (no result: DAX1 inh-1, Wee1 stabilizer)
CCCCC1CCC(C(=O)Nc2ccc(N3CCOCC3)cc2N2CCOCC2)CC1 (centres undefined)	none (no result: Wee1 stabilizer)
COc1ccccc1C(=O)COC(=O)Cc1n[nH]c(=O)c2ccccc12	none (no result: Wee1 stabilizer)
O=C(Nc1nc(-c2ccccc2)ns1)c1ccncc1	DAX1 inh-1 8.4
CN(C)c1ccc(/C=C(\C#N)C(=O)OCC(=O)N(C)C2CCS(=O)(=O)C2)cc1 (centres undefined)	none (no result: Wee1 stabilizer)
